Bioassay records: PubChem, several laboratories
AHR activator: activates the human aryl hydrocarbon receptor; P35869; AHR-responsive luciferase reporter cells, luminescence; activation, % at 5 µM; actives 2.5% (n = 320,000); AID 2796; in the data active = activation above about 47%;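 note: 0% = vehicle wells and 100% = reference agonist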
HIF act: HIF pathway transcriptional activation. activation, % at 7.5 µM (by protocol). actives 0.32% (n = 300,000). U2OS HRE-luciferase reporter, luminescence; normalized: DMSO 0%, desferrioxamine 100%;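 active = mean activation of at least 10% of the iron chelator positive control signal, with at least half of replicates also reaching 10%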
sPLA2-III inh: Blocks human group III sPLA2 activity; AID 743126; actives 0.56% (n = 370,000); Q9NZ20; inhibition, % at 12.2 µM; QFRET BODIPY PC-A2 liposome hydrolysis, fluorescence;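 active = inhibition above mean plus 3 SD of compounds lying within the high and low control bounds, cut at about 19% in these data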;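 note: 0% = median of test compound wells and 100% = no enzyme DMSO wells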
Target sequence (Q9NZ20 whole entry, looked up): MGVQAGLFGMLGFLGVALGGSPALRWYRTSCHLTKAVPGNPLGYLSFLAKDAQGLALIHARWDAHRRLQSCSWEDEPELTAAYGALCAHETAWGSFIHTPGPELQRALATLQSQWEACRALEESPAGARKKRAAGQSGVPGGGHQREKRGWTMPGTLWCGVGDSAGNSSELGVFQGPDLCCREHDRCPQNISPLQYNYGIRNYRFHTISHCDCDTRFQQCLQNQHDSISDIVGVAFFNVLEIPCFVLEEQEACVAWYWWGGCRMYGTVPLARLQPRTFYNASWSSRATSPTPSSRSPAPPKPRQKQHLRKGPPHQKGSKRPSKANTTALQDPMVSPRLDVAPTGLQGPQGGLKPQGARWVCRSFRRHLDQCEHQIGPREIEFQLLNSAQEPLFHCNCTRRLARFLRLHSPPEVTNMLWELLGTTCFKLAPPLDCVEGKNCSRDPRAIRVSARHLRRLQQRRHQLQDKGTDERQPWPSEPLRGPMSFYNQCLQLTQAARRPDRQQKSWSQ
PLC-beta3 inh: blocks human PLC-beta3 enzyme activity; Purified PLC-beta3, fluorogenic substrate, fluorescence; inhibition, % at 12.2 µM; actives 0.18% (n = 370,000); in the data active = inhibition above about 11%;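 note: 0% = median of compound wells on plate and 100% = full blocker control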
PLC-gamma1 inh: blocks human PLC-gamma1 enzyme activity. purified PLC-gamma1, fluorogenic substrate, fluorescence. P19174. actives 0.84% (n = 370,000). AID 720700. inhibition, % at 12.2 µM; in the data active = inhibition above about 9.5%
CR mimetic SO: caloric restriction mimetics inhibiting age-related superoxide in yeast | actives 0.18% (n = 330,000) | superoxide response (% of plate mean), % at 10 µM | S. cerevisiae aged cells, superoxide DHE fluorescence; hits give low values;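 active = superoxide response under a set limit, about three screen SD below normal, cut at about 65% in these data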;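 note: yeast aged for seven days with compound at 30 °C before DHE staining; 100% = average MFI of all compound-treated wells on the plate with controls excluded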
Starred values were filed as active, the others as inactive; i = inactive; / = no result given. In the library only some 3.9% were active in any assay of this set; here they are far more common.

SMILES | AHR activator | HIF act | sPLA2-III inh | PLC-beta3 inh | PLC-gamma1 inh | CR mimetic SO
COC(=O)c1sccc1NC(=O)/C=C/c1ccc(Cl)cc1 | 54* | 1 | 7 | 0 | -2 | 106
O=C1c2ccccc2C(=O)N1OCc1ccc(Cl)cc1 | 51* | 0 | -2 | 2 | -1 | 106
CS(=O)(=O)N1CCC(C(=O)NCC2COc3ccccc3O2)CC1 (configuration not stated) | / | / | 2 | 1 | 1 | /
NC1=NC2(CCCCC2)N=C(Nc2ccc(Br)cc2)N1 | 72* | 0 | -3 | 0 | 7 | 100
COc1ccc([N+](=O)[O-])cc1C(=O)Nc1ccc(Cc2ccncc2)cc1 | 72* | 0 | 4 | -2 | 2 | 84
O=C(NCCNCCO)c1c(O)c2cccc3c2n(c1=O)CCC3 | 58* | -1 | 6 | -4 | -3 | 89
COc1ccc(Nc2cc(Nc3cc(OC)c(OC)c(OC)c3)ncn2)cc1 | 59* | -1 | 6 | -1 | 3 | 108
Clc1ccccc1-c1csc(Nc2cccnc2)n1 | 68* | 2 | 10 | -7 | -1 | 115
CCOC(=O)c1ccccc1S(=O)(=O)N1CCN(c2nc(-c3cccs3)nc3ccccc23)CC1 | / | / | -2 | 0 | 2 | /
CCOC(=O)N1CCN(C(=O)c2ccc(Cn3c(=S)[nH]c4cc(OCC)c(OCC)cc4c3=O)cc2)CC1 | -2 | 18* | 5 | -5 | -2 | 101
CC(=O)c1c(C)[nH]c(-c2ccccc2)nc1=S | 66* | 0 | -16 | -38 | -18 | 105
CCOC(=O)N1CCC(N(CCN(C)C)C(=S)Nc2cccc(SC)c2)CC1 | 5 | 0 | 0 | -5 | -1 | 113
COc1ccc(NC(=O)C(=O)NNC(=O)c2ccc(Cl)cc2Cl)cc1 | 0 | 512* | 6 | -6 | 2 | 162
COc1ccc(C(CNC(=O)C(=O)Nc2ccc3c(c2)OCCO3)N2CCN(C)CC2)cc1 (configuration not stated) | 0 | 0 | -8 | 3 | 4 | 79
COc1cc(OC)cc(C(=O)NC2CCN(Cc3nnnn3Cc3ccc(F)cc3)CC2)c1 | 7 | 0 | -6 | -3 | -1 | 121
Cc1c(C(=O)Nc2nc(-c3ccccn3)cs2)oc2ccccc12 | 64* | / | / | / | / | 96
N/C(=N\OC(=O)C(c1ccccc1)c1ccccc1)c1cccnc1 | -1 | 72* | / | / | / | 97
Cc1ccccc1C(=O)N=c1sccn1C | 7 | -24 | -3 | -11 | -6 | 106
CC1(O)C(=O)C2(C)C=CC1C1C(=O)N(c3ccccc3)C(=O)C12 (configuration not stated) | / | / | 7 | 1 | 0 | /
COc1ccccc1C(=O)NC(=S)Nc1ccccc1N1CCCC1 | 53* | 1 | 6 | -22 | -14 | 114
O=C(CSc1nnc(-c2ccncc2)n1Cc1ccco1)Nc1nc(-c2ccccc2)cs1 | 48* | 2 | -5 | -2 | 3 | 97
O=C(O)COc1ccccc1/C=N/NC(=O)COc1ccc(-c2ccccc2)cc1 | 68* | 0 | -10 | -12 | -1 | 116
CCNc1nc(N)nc(-c2cc(Cl)ccc2O)n1 | 28 | 5 | / | / | / | 100
CCc1c(C)c(C#N)c2[nH]c3ccccc3n2c1=S | 59* | 0 | 1 | -241 | -173 | 90
CCCCC(=O)N1C(C)CCC1C (configuration not stated) | / | / | 4 | -4 | 1 | /
SMILES | AHR activator | HIF act | sPLA2-III inh | PLC-beta3 inh | PLC-gamma1 inh | CR mimetic SO
Cc1ccc(C2=N/C(=C\N3CCCCC3)C(=O)O2)cc1 | -1 | 2 | 3 | -6 | 6 | 109
CC(C)CN(/C=N/c1sc2c(c1C#N)CCCCC2)CC(C)C | 10 | 0 | -1 | -1 | -5 | 114
C[C@@H]1CCCCCCCCC(=O)OCCN1C(=O)OC(C)(C)C | -1 | / | 11 | 1 | 1 | 106
Clc1ccc(CSc2ccc(-c3ccco3)nn2)cc1 | -3 | 4 | 1 | -1 | 0 | 104
CCN1/C(=C/c2ccc3cc(C)ccc3[n+]2CC)Sc2cc(C)c(C)cc21 | / | / | 12 | -44 | -35 | /
CCOC(=O)Cc1cc(-c2ccc(F)cc2)nc2ccc3ccccc3c12 | 61* | 1 | -4 | 3 | 1 | 95
Cc1cn([C@H]2C[C@H](O)[C@@H](CNCc3ccc(-c4cc(Cl)ccc4C(F)(F)F)o3)O2)c(=O)[nH]c1=O | / | / | -3 | 0 | 1 | /
Cc1ncc(CO)c(/C=N/NC(=O)c2cc3c(s2)CCCC3)c1O | 12 | 22* | -9 | i | i | 103
CCN(CC)S(=O)(=O)c1ccc(OC)c(NC(=O)COc2ccc3c(C)cc(=O)oc3c2)c1 | 4 | 0 | 9 | -22 | -20 | 102
